Our source for the Potency, outcome and activity change, negative = cytotoxicity values is PubChem BioAssay (NCATS).

Results filed as inconclusive are left out. Entries that show only a call come without a potency. Unmarked numbers belong to inactive results. Calls of active or inactive are those of the source. The call rests on the fitted dose curve. Numbered stars: 1 amine (or outer) side, 2 acyl side, 3 side chain; on linkers, the order of the positions; unused ones are H or OH. Square brackets hold non-standard residues; d marks the D form. Side chains are listed from the residue outwards. Peptide text beside a SMILES is read from it. * marks the point of attachment. Ethylenediamine = C(CN[*:2])N[*:1]; Hyp = O=C(O)[C@@H]1C[C@@H](O)CN1; Phg = N[C@H](C(=O)O)c1ccccc1; CO = O=C([*:1])[*:2]; Bn = c1ccc(C*)cc1

The test can be described thus: Primary qHTS for Huh7 cytotoxicity: counterscreen for inhibitors of MERS-S pseudotyped particle cell entry (AID 1479147). The settings on record: cell viability read-out; series mostly up to 57.1 µM. For orientation: Quantitative high-throughput screening tests each substance at several concentrations.
With `C[C@H](NCCc1ccc(O)cc1)[C@H](O)c1ccc(O)cc1`, the Potency entry is “inactive”. Turning to `CCOC(=O)[C@H](C)C[C@@H](Cc1ccc(-c2ccccc2)cc1)NC(=O)CCC(=O)O`, the Potency result is “inactive”. Consider `C[N+]1(C)C2CC[C@H]1CC(OC(=O)C(O)c1ccccc1)C2` (some centres undefined), for which the Potency entry is “inactive”. Still for that read-out and setting: next, `CCC(=O)Oc1ccc2c(c1)CC[C@@H]1[C@H]2CC[C@]2(C)[C@@H](OC(=O)CC)CC[C@@H]12`: “inactive”; `CCN1CCCC1CNC(=O)c1cc(S(=O)(=O)CC)ccc1OC` (centres undefined): “inactive”.

As for `CC(=O)O[C@]1(C(C)=O)CC[C@H]2[C@@H]3C[C@H](C)C4=CC(=O)C=C[C@]4(C)[C@@]3(F)[C@@H](O)C[C@@]21C`, the Potency result is “inactive”.

As for `NCCCC[C@@H]1NC(=O)[C@@H](Cc2c[nH]c3ccccc23)NC(=O)[C@H](c2ccccc2)NC(=O)[C@@H]2C[C@@H](OC(=O)NCCN)CN2C(=O)[C@H](Cc2ccccc2)NC(=O)[C@H](Cc2ccc(OCc3ccccc3)cc2)NC1=O` (cyclo([Hyp]([CO-Ethylenediamine])[Phg][dW]KY(Bn)F)), the Potency result is “inactive”. The same measure, in the same setting: as for `CCCCOC(=O)C(=O)Nc1cccc(-c2nn[nH]n2)c1`, the entry is “inactive”; as for `CCCCC/C=C\C/C=C\C/C=C\CCCCC(=O)O`, “inactive”; as for `Cc1ncc([N+](=O)[O-])n1CCOC(=O)c1ccccc1`, “inactive”. On to `CCOC(=O)COc1ccc2c(=O)cc(-c3ccccc3)oc2c1`, for which the Potency result is “inactive”. Same read-out and setting: next, `NC(=O)[C@H]1O[C@@H](O)[C@H](O)[C@@H](O)[C@@H]1O`: “inactive”; `C[C@@H]1CCC[C@H](C)N1NC(=O)c1ccc(Cl)c(S(N)(=O)=O)c1`: “inactive”.

For the compound `C=C[C@@H]1C[C@]1(NC(=O)[C@@H]1C[C@@H]2CN1C(=O)[C@H](C(C)(C)C)NC(=O)O[C@@H]1C[C@H]1CCCCCc1nc3ccc(OC)cc3nc1O2)C(=O)NS(=O)(=O)C1CC1`, the Potency result is “inactive”. For the compound `C=CC[N@@+]12CC[C@]34c5ccccc5N5/C=C6\C7N(/C=C(\C53)[C@@H](C[C@@H]41)/C(=C/CO)C2)c1ccccc1[C@@]71CC[N@@+]2(CC=C)C/C(=C\CO)[C@@H]6C[C@@H]12` (some centres undefined), the Potency entry is “inactive”. For the compound `CC(C)CN(C[C@@H](O)[C@H](Cc1ccccc1)NC(=O)O[C@H]1CCOC1)S(=O)(=O)c1ccc(N)cc1`, the Potency result was “inactive”. `OC[C@H]1O[C@@H](O)[C@H](O)[C@@H](O)[C@@H]1O`: the Potency entry was “inactive”. On the same count and under the same terms, next, `CCCCCCCCCCCCCC(=O)OCC(COP(=O)([O-])OCC[N+](C)(C)C)OC(=O)CCCCCCCCCCCCC` (centres undefined): “inactive”; `C[C@H]1C[C@@H]2[C@H]([C@@H](O)C[C@@]3(C)[C@H]2CC[C@]3(O)C(=O)COC(=O)CCC(=O)O)[C@@]2(C)C=CC(=O)C=C12`: “inactive”; `CC(C)(CO)C(O)C(=O)NCCCC(=O)O` (centres undefined): “inactive”. With `COC(F)(F)C(Cl)Cl`, the Potency entry was “inactive”.

For `C[N+](C)(C)CCOP(=O)([O-])OP(=O)(O)OC[C@H]1OC(n2ccc(N)nc2=O)[C@H](O)[C@@H]1O` (some centres undefined), the outcome was “inactive [at 0.573 µM]”. With `C[C@H]1O[C@]2(CS1)CN1CCC2CC1`, the Potency entry was “inactive”. Turning to `CCCCc1cc2c(=O)c(C(=O)OC)c[nH]c2cc1OCc1ccccc1`, the Potency entry is “inactive”. On to `O=C(Cn1c(=O)sc2ccc(Cl)cc21)N1CCN(CCO)CC1`, for which the Potency entry was “inactive”. Turning to `CCCCCc1ccc(C)cc1O`, the Potency result is “inactive”. `CC1(C)S[C@@H]2[C@H](NC(=O)[C@H](N)c3ccccc3)C(=O)N2[C@H]1C(=O)OCOC(=O)[C@@H]1N2C(=O)C[C@H]2S(=O)(=O)C1(C)C`: the Potency result is “inactive”.

Take `O=[N+]([O-])c1ccc(/C=C/c2cccc(CO)n2)o1`: the Potency result is “inactive”.

In the case of `CN(C)CC(c1ccc(O)cc1)C1(O)CCCCC1` (centres undefined), the Potency result was “inactive”. `FC(F)OC(Cl)C(F)(F)F` (centres undefined): the Potency entry is “inactive”. Turning to `Cc1cc(Nc2ccccc2C(=O)O)ccc1Cl`, the Potency result is “inactive”. Same read-out and setting: as for `CCCCCCCCCC(=O)OCCN1CCN(CC/C=C2/c3ccccc3Sc3ccc(Cl)cc32)CC1`, the entry is “inactive”; as for `CC(=O)c1cc2cccc(OCC(O)CNC(C)C)c2o1` (centres undefined), “inactive”; as for `CC[C@H]1OC(=O)C[C@@H](OC(C)=O)[C@H](C)[C@@H](O[C@@H]2O[C@H](C)[C@@H](O[C@H]3C[C@@](C)(O)[C@@H](OC(=O)CC(C)C)[C@H](C)O3)[C@H](N(C)C)[C@H]2O)[C@@H](CC=O)C[C@@H](C)C(=O)/C=C/C(C)=C/[C@@H]1CO[C@@H]1O[C@H](C)[C@@H](O)[C@@H](OC)[C@H]1OC`, “inactive”. As for `CCC1(C)OC(=O)N(C)C1=O` (centres undefined), the Potency entry is “inactive”. As to `CC=CC1=C(C(=O)O)N2C(=O)[C@@H](NC(=O)[C@H](N)c3ccc(O)cc3)[C@H]2SC1`, the Potency result is “inactive”. In the case of `O=C(N[C@H]1CCS[C@H]2CCC[C@@H](C(=O)O)N2C1=O)[C@@H](S)Cc1ccccc1`, the Potency entry is “inactive”.

As for `Nc1nc2c(c(=O)[nH]1)N(C=O)C(CNc1ccc(C(=O)N[C@@H](CCC(=O)O)C(=O)O)cc1)CN2` (some centres undefined), the activity change, negative = cytotoxicity was 2.64% [at 0.573 µM]. As to `COCC1=C(C(=O)OC(C)OC(=O)OC(C)C)N2C(=O)[C@@H](NC(=O)/C(=N/OC)c3csc(N)n3)[C@H]2SC1` (some centres undefined), the Potency result is “inactive”.
